NR1D1 modulator: modulators of human Rev-erb alpha DNA binding. P20393. Rev-erbα–FITC-DNA binding, fluorescence polarization, 90 min. activity, % at 10 µM. 370,000 tested, 0.79% active. AID 1259318;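 active means activity above about 14%, limit read from the data; passing the limit was not always enough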
PP1 counter: blocks human PP1-alpha phosphatase, a PP5 counter-screen. 320,000 tested, 0.9% active. inhibition, % at 6.7 µM. AID 2235. purified PP1alpha, OMFP fluorescence. P62136;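 active means inhibition above the mean inhibition of all tested compounds plus 3 SD, computed separately for each screening campaign, cut at about 15% in these data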
PP5 primary: inhibitors of human protein phosphatase 5 (PP5) | 320,000 tested, 0.18% active | inhibition, % at 6.7 µM | P53041 | AID 1987 | purified PP5c, OMFP substrate fluorescence;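 active means inhibition above the campaign's mean inhibition across all tested compounds plus 3 SD, cut at about 9.5% in these data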
PG9 Ab binder: PG9 antibody binding by small molecule | 360,000 tested, 0.43% active | AID 624416 | TR-FRET gp120-PG9 antibody binding | inhibition, % at 6.7 µM; in the data active means inhibition above about 8.5%
KLK7 zymogen act: proKLK7 (human) activation, primary screen. activation, % at 7 µM. P49862. 370,000 tested, 0.9% active. purified proKLK7, EDANS-DABCYL substrate fluorescence; 100% is mature enzyme control, 0% vehicle;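 active means activation above the mean of all tested compounds plus 3 SD, computed per campaign excluding outliers beyond control limits, cut at about 13% in these data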
GASC-1 inh: inhibitors of human GASC-1 (JMJD2C) demethylase. Q9H3R0. GST-JMJD2C(1-420) H3K9me3 demethylation, DELFIA europium. inhibition, % at 2.35 µM. 330,000 tested, 0.069% active;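 active means more than half of a compound's replicate wells show inhibition beyond 50%, single wells judged on their own value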;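 further: signal counts dimethyl H3K9 product captured on neutravidin plate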
Target sequence (Q9H3R0 1-420 limits assumed): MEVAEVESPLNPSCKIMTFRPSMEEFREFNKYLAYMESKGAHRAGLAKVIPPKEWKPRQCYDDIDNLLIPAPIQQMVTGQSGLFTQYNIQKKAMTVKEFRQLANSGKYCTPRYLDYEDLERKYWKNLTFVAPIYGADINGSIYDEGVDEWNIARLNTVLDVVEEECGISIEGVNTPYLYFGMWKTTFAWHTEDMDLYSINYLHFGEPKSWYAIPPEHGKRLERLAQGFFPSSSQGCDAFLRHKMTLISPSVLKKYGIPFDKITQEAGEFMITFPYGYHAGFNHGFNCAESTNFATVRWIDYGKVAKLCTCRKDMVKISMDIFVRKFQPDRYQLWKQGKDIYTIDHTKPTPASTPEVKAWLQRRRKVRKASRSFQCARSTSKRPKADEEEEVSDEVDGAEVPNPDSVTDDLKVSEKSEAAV
NR1D1 mod conf: confirmation of modulators of human Rev-erb alpha DNA binding; AID 1259319; activation, % at 25 µM; Rev-erb alpha FITC-DNA binding, fluorescence polarization, 90 min; 3,000 tested, 61% active; shares compounds with NR1D1 modulator;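 active means activation at or above a set limit, or at least 3 SD above the negative control mean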
RORg counter: RORgamma DNA-binding activity, dose-response counter-screen. purified RORgamma protein-FITC-DNA binding, fluorescence polarization. IC50, µM. shares compounds with NR1D1 modulator. 910 tested, 8% active. AID 1259320;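 active means Compounds whose fitted half-maximal concentration for disrupting protein-DNA binding is below 10 micromolar; the record names Rev-erb in its text, so the target is in doubt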
Large screens that a line does not name were inactive (follow-up assays come after a bar, where shown). An excerpt weighted towards active compounds, which were near 2.8% of everything screened.

COc1ccc(CNC(=O)CN2C(=O)C3CCCN3c3ncc(Cl)cc32)cc1 (centres undefined)	NR1D1 modulator 43 | NR1D1 mod conf 36
CCOc1ccc2c(c1)nc(SCC(=O)c1cccs1)n2C	none
COc1cc(CNCc2cccs2)ccc1OCc1cccs1	none
CN(C)c1nc2sc3c(c2c(=O)n1C)CC(C)(C)OC3	none
CCN1C(=O)/C(=C2/Sc3ccccc3N2CC)S/C1=N\c1ncn[nH]1	NR1D1 modulator 19.1 | NR1D1 mod conf inactive
CCN(CC)c1ccc(N=Nc2ncn[nH]2)cc1	NR1D1 modulator 26 | NR1D1 mod conf 26
CC(=O)c1cn(CC(=O)Nc2cccc(C)c2C)c2ccccc12	none
O=C(Nc1ccc(S(=O)(=O)C(F)F)cc1)c1ccc2c(=O)n3c(nc2c1)CCC3	NR1D1 modulator 20 | NR1D1 mod conf inactive
Oc1ccccc1-c1nnc(-c2ccc(C(F)(F)F)cc2)o1	NR1D1 modulator 39 | NR1D1 mod conf 23
O=S1(=O)CC2c3ccccc3CCN2CN1CCc1ccccc1 (centres undefined)	none (no result: PP1 counter, PP5 primary, PG9 Ab binder, GASC-1 inh)
Cn1c(CO)nc2cc(N)ccc21	none
COc1ccc(NC(=O)c2cc(-c3cc(OC)c(OC)c(OC)c3)nc3ccccc23)cc1OC	none
COCCCNC(=O)c1ccc2c(=O)n(Cc3ccccc3OC)c(=S)[nH]c2c1	none
CCOC(=O)C1CCN(c2cc3c(cc2NC(=O)c2ccccc2Br)n(C)c(=O)n3C)CC1	none
COC(CNC(=O)c1ccc2c(=O)n(Cc3ccc4c(c3)OCO4)c(=S)[nH]c2c1)OC	none (no result: PP1 counter, PP5 primary)
Clc1ccc(-c2nc3ccc(Br)cn3c2Cc2cccc(Cl)c2)cc1	NR1D1 modulator 25 (no result: PP1 counter, PP5 primary, GASC-1 inh) | NR1D1 mod conf 19
Cc1cc(C)cc(NC(=S)/C(=C(\[O-])c2ccc(Cl)cc2Cl)[n+]2ccc(C(C)(C)C)cc2)c1	NR1D1 modulator 36.4 | NR1D1 mod conf 30.9 | RORg counter 7.87
CC1CCC2(CC1)CCN(CCCOC(=O)Nc1cccc(C(F)(F)F)c1)C2=O (centres undefined)	none (no result: PP1 counter, PP5 primary, PG9 Ab binder, GASC-1 inh)
CCCCNc1c(-c2cccc(SC(C)CC)c2)nc2ccc(Cl)cn12 (centres undefined)	none (no result: PP1 counter, PP5 primary)
Cc1cc(/C=C2\C(=N)N3C(SCc4ccccc4)=NSC3=NC2=O)c(C)n1Cc1ccccc1	NR1D1 modulator 73 | NR1D1 mod conf 41
CCc1cc2c(COC(=O)c3c(C)noc3C)cc(=O)oc2cc1O	none
O=C1NCCN1CCN1CCC(c2cn(-c3ccc(F)cc3)c3ccc(Cl)cc23)CC1	none (no result: PP1 counter, PP5 primary, PG9 Ab binder, GASC-1 inh)
N#Cc1cc2cc3c(cc2nc1Cl)OCCO3	NR1D1 modulator 27 (no result: PP1 counter, PP5 primary, GASC-1 inh) | NR1D1 mod conf 22
COCCn1c(=NC(=O)c2ccc(S(=O)(=O)N3CCc4ccccc4C3)cc2)sc2cc(OC)ccc21	NR1D1 modulator 54 | NR1D1 mod conf 19
Cc1coc2cc3oc(=O)c(Cc4ccccc4)c(C)c3cc12	NR1D1 modulator 32.1 | NR1D1 mod conf 42.6 | RORg counter inactive
CCOC(=O)c1ccc(Nc2cc(C)nc(-c3ccccc3O)n2)cc1	NR1D1 modulator 38 | NR1D1 mod conf inactive
C[C@@H]1[C@@H](c2ccccc2)OC(O)([C@H](Cc2ccccc2)NC(=O)OC(C)(C)C)CN1C (some centres undefined)	none (no result: PP1 counter, PP5 primary, PG9 Ab binder, KLK7 zymogen act, GASC-1 inh)
CCOC(=O)C(C)Sc1cc(CS(=O)(=O)c2ccccc2)nc(-c2ccccc2)n1 (centres undefined)	NR1D1 modulator 29 | NR1D1 mod conf 36 | RORg counter inactive
COc1ccc(S(=O)(=O)N2CCCCC2)cc1NC(=O)c1cncc(Br)c1	NR1D1 modulator 41.4 | NR1D1 mod conf 19.4
CC(=O)OCC1OC(n2c(-c3ccc(Cl)cc3)ccc(C#N)c2=S)C(OC(C)=O)C(OC(C)=O)C1OC(C)=O (centres undefined)	NR1D1 modulator 54.5 (no result: PP1 counter, PP5 primary, GASC-1 inh) | NR1D1 mod conf 40.7 | RORg counter inactive
CCOC(=O)c1cnc(SCC(=O)N2CCc3ccccc32)nc1N	NR1D1 modulator 49 | NR1D1 mod conf inactive
C=CCN1C(=O)[C@@H](CC(=O)NCc2ccccc2)[C@]2(C(=O)OC)CCCCC=C12	none (no result: PP1 counter, PP5 primary, PG9 Ab binder, GASC-1 inh)
COc1ccccc1NC(=O)CSc1nc(N)c(C#N)cc1C#N	NR1D1 modulator 73 | NR1D1 mod conf 65 | RORg counter inactive
CCOC(=O)C(=NC1CCS(=O)(=O)C1)NNc1ccc(Br)cc1 (centres undefined)	none
COc1ccc(-c2nc3c4ccccc4ccn3c2C=O)cc1	NR1D1 modulator 53 | NR1D1 mod conf 93 | RORg counter inactive

Bioassay records deposited in PubChem BioAssay by several laboratories.
